Compound activity (PubChem)
The sample as a whole holds a higher share of hits than the screen did.
FECH inh – inhibitors of human ferrochelatase | purified FECH, Ni-mesoporphyrin absorbance 550 nm | calls only at 10 µM (by protocol) | 20,000 tested, 3.3% active | AID 1671448;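 active means enzyme reaction rate more than 3 SD below the solvent-only control wells on the same plate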;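 further: lower slope than DMSO wells means FECH inhibition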
Target sequence (P22830 whole entry, looked up): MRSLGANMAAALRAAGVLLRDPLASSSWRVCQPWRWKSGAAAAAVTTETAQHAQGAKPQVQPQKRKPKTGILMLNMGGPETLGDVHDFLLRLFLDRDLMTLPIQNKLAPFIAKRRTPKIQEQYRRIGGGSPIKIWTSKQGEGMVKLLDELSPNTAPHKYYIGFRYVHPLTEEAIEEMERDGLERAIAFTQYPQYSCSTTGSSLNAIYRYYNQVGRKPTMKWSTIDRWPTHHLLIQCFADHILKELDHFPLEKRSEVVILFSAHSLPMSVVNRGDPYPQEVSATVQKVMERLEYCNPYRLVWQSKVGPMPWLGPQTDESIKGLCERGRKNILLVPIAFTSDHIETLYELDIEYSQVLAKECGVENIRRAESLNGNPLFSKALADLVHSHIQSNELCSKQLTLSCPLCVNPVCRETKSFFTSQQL
Calls only; - = inactive; + = active, no number.

SMILES	FECH inh
Cc1cccnc1N1CCN(C(=O)c2cccc(-c3ccc(O)cc3)c2)CC1	-
O=C(CN1C(=O)c2ccccc2S1(=O)=O)Nc1ccc(Cl)cc1C(F)(F)F	-
Cc1cccc(NC(=O)CC(=O)NC[C@@H]2CCCO2)c1C	-
Cc1ccc(C2=CC(c3ccc(C)cc3)n3nc(NS(=O)(=O)c4ccc(C)cc4)nc3N2)cc1 (centres undefined)	+
CNC(=O)c1[nH]cnc1C(=O)NCc1ccccc1	+
O=C(NCc1ccc(CN2CCCCCC2)o1)C1CCCN(c2ncnc3c2nc2n3CCCCC2)C1 (centres undefined)	-
COc1ccc(CNS(=O)(=O)c2cc(N3C(=O)CCS3(=O)=O)ccc2C)cc1OC	+
O=S(=O)(Nc1nc2n(n1)C(c1ccccc1)C=C(c1ccccc1)N2)c1ccc(Cl)cc1 (centres undefined)	-
O=c1cc(CN2CCc3ccccc3C2)nc2nc(NCc3ccccc3)[nH]n12	-
COC(=O)c1cc2ccsc2n1C(C)C(=O)Nc1ccc(OC)c(OC)c1 (centres undefined)	-
CC(C)Cc1ccc(S(=O)(=O)NCc2nc3cccnc3n2Cc2ccccc2)cc1	-
CCc1[nH]c2c(CNc3cc(N4CCOCC4)ncn3)cc(C)cc2c1C	-
Cc1cnn(-c2cc(N3CCC(n4cc(C5CC5)nn4)CC3)ncn2)c1	-
Cc1cccc(-c2ncc(CNCC3CCCN(C(=O)C(C)C)C3)cn2)c1 (centres undefined)	-
NS(=O)(=O)c1ccc(NC(=O)c2nn(-c3cccc(Cl)c3)ccc2=O)cc1	-
Cc1nc2c(N(C)CC3CC(=O)N(C(C)(C)C)C3)ncnc2o1 (centres undefined)	-
COc1ccc2[nH]cc(CCNC(=O)c3ccc(CN4C(=O)CCn5nccc54)cc3)c2c1	-
CC(C)NC(=O)c1ccccc1NC(=O)CN1c2ccc(C(C)C)cc2-c2ccccc2S1(=O)=O	-
O=C(NC1CCCc2ccccc21)C1CCN(c2ncnc3c2nc2n3CCCCC2)CC1 (centres undefined)	-
O=C(Nc1nc2n(n1)C(c1ccc(F)cc1)C=C(c1ccc(Cl)cc1)N2)c1ccc(F)cc1 (centres undefined)	-
CCCn1cnc2nc(CSc3ccccc3NC(=O)c3cccc(Br)c3)cc(=O)n21	+
COc1ccc(-c2csc(C)n2)cc1S(=O)(=O)Nc1ccc(S(N)(=O)=O)cc1	-
CCc1oc2ccccc2c1-c1nccn1CCN(C)C	-
O=C(CN1CCCN(Cc2ccc(Cl)cc2)S1(=O)=O)Nc1cccc(Cl)c1	+
COc1ccc(C(=O)Nc2nc3n(n2)C(c2ccc(F)cc2)C=C(c2ccccc2)N3)cc1 (centres undefined)	-
SMILES	FECH inh
C=CCNC(=O)COc1nc(CC)nc2onc(-c3ccc(F)cc3)c12	-
COc1cccc(OC)c1-c1ccc2nc(CO)[nH]c2c1	+
CSc1cccc(NC(=O)CN2CCN(Cc3ccccc3C)S2(=O)=O)c1	+
CCOC(=O)c1ccc(NC(=O)CN2CCCN(Cc3ccc(C)cc3)S2(=O)=O)cc1	-
CN1CC(=O)N(CC(=O)NCc2ccc(F)cc2)c2ccccc2C1=O	-
COc1ccc(NC(=O)CN2CCCN(Cc3ccccc3)S2(=O)=O)cc1Cl	-
COc1ccc(OCc2nc(C(=O)N3CCNCC3c3ccccc3)co2)cc1 (centres undefined)	-
COc1ccc(Cl)cc1Nc1c(-c2ccc3c(c2)CCCC3)c(=O)c1=O	-
CCc1noc(CN(CC)C(=O)C(c2cccc(C)c2)N(C)C)n1 (centres undefined)	-
CCCc1cc(=O)[nH]c(SCc2nc(-c3ccccc3C)oc2C)n1	-
Cc1cc(C)cc(Oc2cc(SCC(=O)Nc3ccccc3C)ncn2)c1	+
CCc1c(C(=O)N2CCNCC2C(=O)NC2CC2)csc1C (centres undefined)	-
COc1ccc(OCC(=O)Nc2cccc(OCc3cc(=O)n4cc(Cl)ccc4n3)c2)cc1	-
CCN(CCO)c1nc(Nc2ccc(Cl)cc2)c2cnn(-c3ccccc3)c2n1	-
COc1ccccc1CNC(=O)c1nc[nH]c1C(=O)N1CCC(C)CC1	-
Cc1ccc(-c2ccnc(-c3ccccc3CN3CCOCC3)n2)c(C)n1	-
CC(C)C1=NOC(CNC(=O)c2cn[nH]c2C2CCCCC2)C1 (centres undefined)	-
Cc1cc(N2CCCC2)nc(Nc2ccc(NC(=O)c3ccc(Cl)cc3)cc2)n1	-
Cc1ccc(OCC(=O)Nc2cccc(OCc3cc(=O)n4ccc(C)cc4n3)c2)cc1	-
Cc1cc(N2CCCC2)nc(Nc2ccc(NC(=O)c3cccc(Br)c3)cc2)n1	-
CC(=O)Nc1ccc2nc(CN(Cc3ccccc3)Cc3nccs3)ccc2c1	-
CC1CCN(c2nc(Nc3ccc4c(c3)OCO4)c3cnn(-c4ccccc4)c3n2)CC1	-
Cc1cccc(-n2c(CN3CCN(S(=O)(=O)c4ccc(F)c(Cl)c4)CC3)nc3cccnc32)c1	-
C=CC[C@@H]1CC=C[C@@H](C)N1C(=O)C(=O)Nc1nnc(CC)s1	-
CC(C)c1nc(CCN(C)C(=O)c2ccc(Cl)cn2)no1	-
CCCc1nc(C(=O)N2CCCC3(C2)C(=O)N(C)c2ccccc23)cs1 (centres undefined)	-
COc1ccc(N2C(=O)CCS2(=O)=O)cc1S(=O)(=O)NCc1ccc(C)cc1	-
O=C(CN1c2ccc(F)cc2-c2ccccc2S1(=O)=O)Nc1ccccc1Oc1ccccc1	+
O=C(O)c1cc(O)cc(-c2ccccc2CN2CCOCC2)c1	+
Cc1ccc(-c2ccc(N3CCC(C(=O)NCC(C)C)CC3)nn2)cc1	-
